SMILES strings stand for the structures. Where “and” joins values, the source holds several entries; their conditions need not be identical. Equal values may be shown once. Results filed as inconclusive are left out. Some structures have more than one record in an assay (separate samples or runs), and their calls can disagree. Calls of active or inactive are those of the source. The call rests on the fitted dose curve; in most records, active means well fitted curve in the direction sought with a large enough effect in the repeat runs; inconclusive means weak or mixed curves; inactive means no such curve, though single readings can be large; an effect the other way counts as inactive or inconclusive.

This passage reports Potency results from PubChem BioAssay (Tox21).

For assay [1], the target named is Cytochrome P450 2C19 (Homo sapiens) (UniProt P33261). The assay can be described thus: Cytochrome P450 Family 2 Subfamily C Member 19 (CYP2C19) small molecule antagonists: luciferase reporter qHTS assay (AID 1671197). Further: nearly all actives have a fitted effect of over 65% in size. Further: potency means the concentration at half of the fitted maximal effect. Particulars: P450-Glo CYP2C19 enzyme, luciferin luminescence, 1 h; series mostly up to 115 µM. In outline: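 Light output is proportional to CYP2C19 activity: proluciferin substrate is converted to luciferin, then detected by a luciferin detection reagent that also stops the 1 h, 37C NADPH-driven reaction. Ketoconazole serves as positive control.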
On the technique in general: Reporter assays use an easily measured gene product as a stand-in for the process of interest.

Assay [2] deals with Cytochrome P450 2C9 (Homo sapiens) (UniProt P11712). In words: Cytochrome P450 Family 2 Subfamily C Member 9 (CYP2C9) small molecule antagonists: luciferase reporter qHTS assay (AID 1671198). Further: nearly all actives have a fitted effect of over 50% in size. Further: potency means the concentration at half of the fitted maximal effect. Particulars: P450-Glo CYP2C9 enzyme assay, luciferin luminescence; series mostly up to 115 µM. The method, boiled down:
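CYP2C9 activity was measured with a P450-Glo proluciferin substrate. Enzyme–substrate mix was held with compound for 10 min at room temperature, then NADPH regeneration solution was added for 1 h at 37C. Luciferin product was read as luminescence.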

Assay [3] deals with Cytochrome P450 1A2 (Homo sapiens) (UniProt P05177). In words: Cytochrome P450 Family 1 Subfamily A Member 2 (CYP1A2) small molecule antagonists: luciferase reporter qHTS assay (AID 1671199). Further: nearly all actives have a fitted effect of over 50% in size. Further: potency means the concentration at half of the fitted maximal effect. The note with it: P450-Glo CYP1A2 enzyme, luciferin luminescence, 1 h; series mostly up to 115 µM. In outline: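 Luminescence readout (relative luminescence units) after luciferin detection reagent, 20 min RT. Preceded by 1 h room-temperature CYP1A2 reaction with NADPH regeneration solution following 10 min compound preincubation with enzyme and proluciferin substrate. Furafylline positive control.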

The target of assay [4] is Voltage-gated inwardly rectifying potassium channel KCNH2 (Homo sapiens) (UniProt Q12809). In words: Human Ether-a-go-go-Related Gene (hERG) channel small molecule antagonists: fluorescence cell-based qHTS assay (AID 1671200).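 Further: hERG-expressing U2OS cells given a thallium stimulus after FluxOR II dye loading; nearly all actives have a fitted effect of over 50% in size.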 The note with it: hERG-U2OS cells, FluxOR thallium flux fluorescence; series mostly up to 76.8 µM. The method, boiled down: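 Read-out: thallium influx as a surrogate for potassium, tracked as fluorescence (480 nm ex/540 nm em) every second for 2 min after Stimulus Buffer addition in dye-loaded hERG-U2OS cells.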
Background: hERG is a cardiac potassium channel; its block is linked to QT prolongation.

Assay [5] deals with Cytochrome P450 3A4 (Homo sapiens) (UniProt P08684). The assay can be described thus: Cytochrome P450 Family 3 Subfamily A Member 4 (CYP3A4) small molecule antagonists: luciferase reporter qHTS assay (AID 1671201). Further: nearly all actives have a fitted effect of over 50% in size. Further: potency means the concentration at half of the fitted maximal effect. The note with it: P450-Glo CYP3A4 enzyme, luciferin luminescence, 1 h; series mostly up to 115 µM. The method, boiled down:
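Luminescent readout (RLU) proportional to CYP3A4 activity, from luciferin generated off a proluciferin substrate. Enzyme–substrate mix plus compound 10 min at room temp, NADPH regeneration 1 h, detection reagent 20 min.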

Chain of Cytochrome P450 3A4 (Homo sapiens) (P08684 whole entry, looked up): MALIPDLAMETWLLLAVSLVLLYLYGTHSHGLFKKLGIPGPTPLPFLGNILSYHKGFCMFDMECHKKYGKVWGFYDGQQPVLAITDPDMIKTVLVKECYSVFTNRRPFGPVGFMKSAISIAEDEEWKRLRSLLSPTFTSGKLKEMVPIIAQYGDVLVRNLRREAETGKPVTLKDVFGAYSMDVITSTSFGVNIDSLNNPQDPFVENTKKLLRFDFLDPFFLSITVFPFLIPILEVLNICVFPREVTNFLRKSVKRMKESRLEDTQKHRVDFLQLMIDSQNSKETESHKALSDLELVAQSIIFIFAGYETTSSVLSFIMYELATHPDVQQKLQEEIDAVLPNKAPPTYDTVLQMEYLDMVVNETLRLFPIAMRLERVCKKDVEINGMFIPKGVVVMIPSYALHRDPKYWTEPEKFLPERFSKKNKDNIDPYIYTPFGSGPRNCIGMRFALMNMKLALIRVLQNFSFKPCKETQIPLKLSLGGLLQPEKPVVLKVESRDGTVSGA
Chain of Cytochrome P450 2C19 (Homo sapiens) (P33261 whole entry, looked up): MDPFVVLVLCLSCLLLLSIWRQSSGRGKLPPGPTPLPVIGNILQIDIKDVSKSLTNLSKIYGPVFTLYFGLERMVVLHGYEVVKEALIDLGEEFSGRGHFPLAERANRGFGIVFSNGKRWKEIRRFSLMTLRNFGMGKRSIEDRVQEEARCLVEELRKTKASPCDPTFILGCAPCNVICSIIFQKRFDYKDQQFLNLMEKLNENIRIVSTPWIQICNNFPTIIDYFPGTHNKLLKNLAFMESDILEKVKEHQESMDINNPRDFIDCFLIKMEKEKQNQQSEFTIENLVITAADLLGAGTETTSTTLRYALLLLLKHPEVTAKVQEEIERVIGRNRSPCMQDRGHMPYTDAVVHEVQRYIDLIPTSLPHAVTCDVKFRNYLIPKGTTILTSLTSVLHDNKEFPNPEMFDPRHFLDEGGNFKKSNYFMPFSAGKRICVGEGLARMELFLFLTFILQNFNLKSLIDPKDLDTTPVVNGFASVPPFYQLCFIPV
Chain of Cytochrome P450 1A2 (Homo sapiens) (P05177 whole entry, looked up): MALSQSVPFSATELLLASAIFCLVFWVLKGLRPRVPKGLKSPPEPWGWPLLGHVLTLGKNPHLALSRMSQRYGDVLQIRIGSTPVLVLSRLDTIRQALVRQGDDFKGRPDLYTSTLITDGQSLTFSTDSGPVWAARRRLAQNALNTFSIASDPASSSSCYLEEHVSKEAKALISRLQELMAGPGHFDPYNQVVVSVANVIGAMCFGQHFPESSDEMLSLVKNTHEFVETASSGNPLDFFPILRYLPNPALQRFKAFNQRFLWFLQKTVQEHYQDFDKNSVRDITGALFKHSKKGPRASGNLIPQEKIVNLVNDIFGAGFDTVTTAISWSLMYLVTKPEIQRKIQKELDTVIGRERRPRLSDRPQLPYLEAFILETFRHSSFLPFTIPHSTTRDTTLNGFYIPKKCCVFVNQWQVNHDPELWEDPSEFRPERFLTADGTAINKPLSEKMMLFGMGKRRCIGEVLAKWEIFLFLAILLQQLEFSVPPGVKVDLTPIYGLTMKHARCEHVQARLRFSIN
Chain of Cytochrome P450 2C9 (Homo sapiens) (P11712 whole entry, looked up): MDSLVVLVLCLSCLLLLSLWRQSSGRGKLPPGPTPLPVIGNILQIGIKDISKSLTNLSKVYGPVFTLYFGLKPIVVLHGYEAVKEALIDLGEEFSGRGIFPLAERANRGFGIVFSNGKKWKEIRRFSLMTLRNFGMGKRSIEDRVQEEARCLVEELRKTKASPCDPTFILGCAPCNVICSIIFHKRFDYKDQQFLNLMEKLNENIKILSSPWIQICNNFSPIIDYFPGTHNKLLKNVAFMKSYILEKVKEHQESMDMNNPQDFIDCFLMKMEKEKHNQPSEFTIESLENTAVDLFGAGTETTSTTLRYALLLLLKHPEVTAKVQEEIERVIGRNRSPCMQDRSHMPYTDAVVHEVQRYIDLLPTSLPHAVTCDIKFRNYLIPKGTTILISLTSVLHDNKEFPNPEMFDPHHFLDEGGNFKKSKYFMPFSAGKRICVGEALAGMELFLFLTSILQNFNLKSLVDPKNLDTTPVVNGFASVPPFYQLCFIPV
Chain of Voltage-gated inwardly rectifying potassium channel KCNH2 (Homo sapiens) (Q12809 whole entry, looked up): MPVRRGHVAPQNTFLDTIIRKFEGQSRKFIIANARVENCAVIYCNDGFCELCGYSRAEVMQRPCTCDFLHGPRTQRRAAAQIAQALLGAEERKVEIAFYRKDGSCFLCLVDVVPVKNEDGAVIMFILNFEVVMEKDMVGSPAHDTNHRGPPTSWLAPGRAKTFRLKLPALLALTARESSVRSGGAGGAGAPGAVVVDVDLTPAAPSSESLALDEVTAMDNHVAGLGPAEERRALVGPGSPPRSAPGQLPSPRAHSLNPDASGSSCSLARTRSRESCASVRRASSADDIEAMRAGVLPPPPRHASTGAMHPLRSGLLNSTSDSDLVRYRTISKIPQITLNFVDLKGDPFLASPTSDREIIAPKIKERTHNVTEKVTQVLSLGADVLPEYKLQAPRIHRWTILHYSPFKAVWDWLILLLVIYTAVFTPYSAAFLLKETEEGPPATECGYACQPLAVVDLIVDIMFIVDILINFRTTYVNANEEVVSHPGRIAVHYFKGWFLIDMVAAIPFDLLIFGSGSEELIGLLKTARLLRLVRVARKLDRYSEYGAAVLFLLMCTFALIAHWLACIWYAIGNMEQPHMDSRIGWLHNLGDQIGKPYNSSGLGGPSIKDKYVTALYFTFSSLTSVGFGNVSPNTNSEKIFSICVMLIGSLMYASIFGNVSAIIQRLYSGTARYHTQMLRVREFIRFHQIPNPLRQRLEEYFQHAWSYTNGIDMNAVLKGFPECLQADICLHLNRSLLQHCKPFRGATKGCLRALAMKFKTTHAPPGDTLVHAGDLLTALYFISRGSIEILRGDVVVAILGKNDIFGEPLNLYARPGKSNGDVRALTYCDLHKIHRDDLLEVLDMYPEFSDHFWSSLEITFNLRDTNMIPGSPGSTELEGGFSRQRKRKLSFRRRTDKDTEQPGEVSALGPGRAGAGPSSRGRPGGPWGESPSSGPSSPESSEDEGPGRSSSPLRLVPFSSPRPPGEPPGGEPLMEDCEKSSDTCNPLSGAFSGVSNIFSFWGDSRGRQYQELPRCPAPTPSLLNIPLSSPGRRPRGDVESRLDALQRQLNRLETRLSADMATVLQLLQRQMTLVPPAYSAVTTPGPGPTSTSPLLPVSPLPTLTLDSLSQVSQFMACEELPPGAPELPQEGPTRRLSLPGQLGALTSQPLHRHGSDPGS

Take `COc1ccc(O)cc1`: the Potency in assay [1] is 34.3 µM (active) and inactive. Also, the Potency entry in assay [2], in assay [3] and in assay [4] was “inactive” each time.

Consider `Cc1c(N(C)C)c(=O)n(-c2ccccc2)n1C`, for which the Potency was 32.2 µM (active) and inactive in assay [1]; 25.6 µM (active) in assay [3]. The Potency result in assay [2] and in assay [4] was “inactive” throughout.

In the case of `NC(=O)N/N=C/c1ccc([N+](=O)[O-])o1`, the Potency result in assay [1] was “inactive and 39.9 µM (active) and 43.6 µM (active)”; in assay [3], “inactive and 41.5 µM (active)”. Further, the Potency result in assay [2], in assay [4] and in assay [5] was “inactive” each time.

For `COc1cc(C=O)ccc1O`, the Potency result in assay [1], in assay [2], in assay [3], in assay [4] and in assay [5] was “inactive” in each case.

Regarding `COC(=O)c1ccc(C=O)cc1`, the Potency is 71 µM (active) and inactive in assay [1]; 42.3 µM (active) in assay [3]. Also, the Potency result in assay [2], in assay [4] and in assay [5] was “inactive” in each case.

In the case of `CCCCCCCCOc1ccc(C(=O)c2ccccc2)c(O)c1`, the Potency entry in assay [1] was “inactive and 35.6 µM (active)”; in assay [2] it was 12.6 µM (active). The Potency result in assay [3], in assay [4] and in assay [5] was “inactive” each time.

In the case of `C/C=C/c1ccc(O)c(OC)c1`, the Potency in assay [1] is 7.96 µM (active) and 39.9 µM (active) and 8.71 µM (active); in assay [2] it was 2.83 µM (active) and 20 µM (active) and 13.8 µM (active); in assay [3], 20 µM (active) and 22.4 µM (active) and 11.5 µM (active). For the same compound, the Potency entry in assay [4] is “inactive”.

As to `C=CCOC(=O)CC(C)C`, the Potency result in assay [1], in assay [2], in assay [3], in assay [4] and in assay [5] was “inactive” each time.

On to `Cc1ccc(O)c(-n2nc3ccccc3n2)c1`, for which the Potency in assay [1] was 7.05 µM (active) and 10 µM (active); in assay [2], 8.87 µM (active) and 7.1 µM (active) and 8.71 µM (active); in assay [3] it was 2.23 µM (active) and 1.42 µM (active) and 2.57 µM (active); in assay [5] it was 22.3 µM (active) and 25.2 µM (active). The Potency result in assay [4] was “inactive”.

For `Cc1cccc2ccccc12`, the Potency result in assay [1] was “inactive and 71 µM (active)”. Further, the Potency result in assay [2], in assay [3], in assay [4] and in assay [5] was “inactive” in each case.

With `O=C(OCc1ccccc1)c1ccccc1`, the Potency in assay [1] is 31.8 µM (active) and 39.9 µM (active) and 17.4 µM (active); in assay [2], 40 µM (active) and 63.3 µM (active); in assay [3] it was 31.8 µM (active) and 35.6 µM (active) and 13.8 µM (active). In addition, the Potency entry in assay [4] and in assay [5] was “inactive” each time.

Turning to `COc1cc(O)c(C(=O)c2ccccc2)cc1S(=O)(=O)O`, the Potency in assay [1] was 78.8 µM (active) and inactive. In addition, the Potency result in assay [2], in assay [3], in assay [4] and in assay [5] was “inactive” each time.

`CC(=O)OC/C=C(C)/C=C/C=C(C)/C=C/C1=C(C)CCCC1(C)C`: the Potency in assay [1] is 39 µM (active) and 35.6 µM (active); in assay [2], 31 µM (active) and 31.7 µM (active) and 19.5 µM (active). The Potency entry in assay [3] and in assay [4] was “inactive” throughout.

Regarding `CC(=O)c1ccc(S(=O)(=O)NC(=O)NC2CCCCC2)cc1`, the Potency entry in assay [1], in assay [3] and in assay [4] was “inactive” throughout. Besides, in assay [2], the Potency was 31.6 µM (active) and 31.7 µM (active) and 17.4 µM (active).

Consider `COCCOCCOC`, for which the Potency entry in assay [1], in assay [2], in assay [3], in assay [4] and in assay [5] was “inactive” in each case.

In the case of `CCCCC/C(C=O)=C\c1ccccc1`, the Potency is 35.6 µM (active) and 39.9 µM (active) and inactive in assay [1]; 39.9 µM (active) in assay [2]; 28.3 µM (active) and 35.6 µM (active) and 5.49 µM (active) in assay [3]. The Potency result in assay [4] was “inactive”.

`NC(=O)c1ccc([N+](=O)[O-])cc1Cl`: the Potency result in assay [1], in assay [3], in assay [4] and in assay [5] was “inactive” in each case. Further, the Potency in assay [2] was 71 µM (active) and inactive.

Take `CN(C)Cc1cc(CN(C)C)c(O)c(CN(C)C)c1`: the Potency result in assay [1], in assay [2], in assay [3] and in assay [4] was “inactive” in each case.

Take `CC(=O)Oc1ccccc1C(=O)O`: the Potency was 79.2 µM (active) and inactive in assay [1]; “inactive and 24.5 µM (active)” in assay [3]. Moreover, the Potency entry in assay [2] and in assay [4] was “inactive” in each case.

As to `Nc1cccc(N)c1`, the Potency in assay [1] is 56.3 µM (active) and 39.4 µM (active); in assay [2], 70.9 µM (active); in assay [3], 63.2 µM (active) and 39.4 µM (active) and 31.7 µM (active). Further, the Potency result in assay [4] is “inactive”.

`CCCCOCCOCCOC(C)=O`: the Potency result in assay [1], in assay [2], in assay [3] and in assay [4] was “inactive” throughout.

On to `CN(C)C=O`, for which the Potency entry in assay [1], in assay [2], in assay [3], in assay [4] and in assay [5] was “inactive” throughout.

As for `C[C@]12CC[C@@H]3c4ccc(O)cc4C[C@@H](CCCCCCCCCS(=O)CCCC(F)(F)C(F)(F)F)[C@H]3[C@@H]1CC[C@@H]2O` (stereo not given in full), the Potency was 7.1 µM (active) and 10.5 µM (active) and 6.92 µM (active) in assay [1]; 2.83 µM (active) and 3.32 µM (active) and 2.75 µM (active) in assay [2]; 2 µM (active) and 1.86 µM (active) and 1.55 µM (active) in assay [5]. The Potency entry in assay [3] and in assay [4] was “inactive” each time.
